Assay [1] addresses Bile acid receptor (Homo sapiens) (UniProt Q96RI1). Put plainly: ATG_IR1_CIS: Attagene CIS-FACTORIAL HepG2 Assay for human Nuclear Receptor Subfamily 1 Group H Member 4 (NR1H4), IR1 submotif (AID 2282946). Particulars: IR1 reporter transcription, actives raise or lower the signal. An outline of the steps:
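Cells (human HepG2) carry transiently transfected cis-promoter reporter transcription units. Compounds are incubated 24 h, total RNA is reverse-transcribed and amplified, and labelled fragments are resolved by capillary electrophoresis. Curves use DMSO as baseline.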

Assay [2] can be described thus: ATG_GRE_CIS: Attagene CIS-FACTORIAL HepG2 Assay for human Glucocorticoid Response Elements (GRE) (AID 2282947). As to conditions: HepG2 GRE cis-reporter, Attagene multiplex mRNA; actives raise or lower the signal. A digest of the protocol: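 Assay uses human hepatoma HepG2 cells transfected with cis-promoter reporter units, exposed 24 h. mRNA from reporters detected by RT-PCR plus capillary electrophoresis; DMSO serves as negative control and baseline.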

The nature of assay [3]: ATG_ISRE_CIS: Attagene CIS-FACTORIAL HepG2 Assay for human Interferon Regulatory Factor 1 (IRF1) binding to an Interferon-Stimulated Response Element (ISRE) (AID 2282948). Particulars: HepG2 ISRE cis-reporter (Attagene), mRNA transcription readout; actives raise or lower the signal. An outline of the steps: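 Quantitation relies on labelled RT-PCR fragments separated by capillary electrophoresis. Human HepG2 cells bearing cis-promoter reporter constructs were treated 24 h; DMSO served as baseline for bidirectional fitting.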

The nature of assay [4]: ATG_M_32_CIS: Attagene CIS-FACTORIAL HepG2 Assay for M32 Transcription Factor (Internal Marker) (AID 2282949).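 Also: background control marker of the multiplexed CIS panel rather than a real target.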 Particulars: HepG2 Attagene cis-factorial M32 reporter, mRNA; actives raise or lower the signal. A digest of the protocol:
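Internal background marker read-out: RT-PCR/capillary electrophoresis fluorescence of reporter transcripts from transiently transfected HepG2 cells after 24 h chemical exposure. Activity fitted bidirectionally relative to DMSO negative control.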

Assay [5] in a line: ATG_M_06_CIS: Attagene CIS-FACTORIAL HepG2 Assay for M06 Transcription Factor (Internal Marker) (AID 2282950). Particulars: HepG2 Attagene CIS-FACTORIAL M06 internal marker reporter; actives raise or lower the signal. An outline of the steps:
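Cells (HepG2, transiently carrying cis-driven reporter units) receive chemical for 24 h before RNA isolation. Reporter cDNA is PCR-amplified, FAM-labelled by primer extension, HpaI-digested and sized on a capillary analyser.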

For assay [6], the target named is Hypoxia-inducible factor 1-alpha (Homo sapiens) (UniProt Q16665). Put plainly: ATG_HIF1a_CIS: Attagene CIS-FACTORIAL HepG2 Assay for human Hypoxia Inducible Factor 1 (HIF1A) (AID 2282951). As to conditions: HepG2 Attagene cis-factorial HIF1a reporter transcription; actives raise or lower the signal. A digest of the protocol:
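Measures endogenous transcription-factor activity through cis-regulated reporter mRNA in HepG2. Cells dosed 24 h; transcripts quantified by RT-PCR with 6-FAM-labelled products separated by capillary electrophoresis; DMSO serves as negative control.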

Assay [7] deals with Hepatocyte nuclear factor 6 (Homo sapiens) (UniProt Q9UBC0). Kind of assay: ATG_HNF6_CIS: Attagene CIS-FACTORIAL HepG2 Assay for human Hepatocyte Nuclear Factor 6 (HNF6) (AID 2282952). Particulars: HepG2 Attagene cis-factorial HNF6 reporter transcription; actives raise or lower the signal. An outline of the steps: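 Transiently transfected HepG2 cells expressing cis-regulated reporter transcription units were exposed to chemical for 24 h in a 24-well format. Reporter transcript abundance was determined by fluorescence capillary electrophoresis.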
Hepatocyte nuclear factor 6 (Homo sapiens), sequence (Q9UBC0 whole entry, looked up): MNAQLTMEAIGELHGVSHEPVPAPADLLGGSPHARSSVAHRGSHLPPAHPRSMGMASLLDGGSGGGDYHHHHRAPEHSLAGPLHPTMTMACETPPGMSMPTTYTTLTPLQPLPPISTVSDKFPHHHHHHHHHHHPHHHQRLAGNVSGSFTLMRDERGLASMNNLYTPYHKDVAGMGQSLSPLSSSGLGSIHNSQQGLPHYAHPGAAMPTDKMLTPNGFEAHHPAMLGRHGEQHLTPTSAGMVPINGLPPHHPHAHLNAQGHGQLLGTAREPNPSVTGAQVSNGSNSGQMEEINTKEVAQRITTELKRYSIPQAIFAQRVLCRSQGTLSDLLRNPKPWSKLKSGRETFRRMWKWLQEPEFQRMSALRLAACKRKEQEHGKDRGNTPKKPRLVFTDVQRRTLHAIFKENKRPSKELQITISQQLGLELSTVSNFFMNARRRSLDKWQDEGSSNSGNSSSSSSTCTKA

Assay [8] has as its target Heat shock factor protein 1 (Homo sapiens) (UniProt Q00613). Kind of assay: ATG_HSE_CIS: Attagene CIS-FACTORIAL HepG2 Assay for human Heat Shock Transcription Factor 1 (HSE) (AID 2282953). As to conditions: HepG2 HSE cis-reporter, Attagene RNA transcription; actives raise or lower the signal. An outline of the steps:
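Liver-derived HepG2 cells carry transiently introduced multiple reporter units governed by cis promoters. Reporter RNA measured 24 h post-dose through reverse transcription, PCR amplification, fluorescent labelling and capillary electrophoresis, normalised to DMSO.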

Assay [9] in a line: ATG_MRE_CIS: Attagene CIS-FACTORIAL HepG2 Assay for human Metal Responsive Element (MRE) (AID 2282954). As to conditions: HepG2 MRE cis-reporter transcription, Attagene multiplex; actives raise or lower the signal. A digest of the protocol:
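After a 24 h chemical exposure, transiently transfected HepG2 cells yield RNA whose reporter sequences are amplified, FAM-labelled and sized by capillary electrophoresis. Curves are fitted bidirectionally relative to DMSO.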

For assay [10], the target named is Paired box protein Pax-6 (Homo sapiens) (UniProt P26367). Put plainly: ATG_Pax6_CIS: Attagene CIS-FACTORIAL HepG2 Assay for human Paired Box 6 (PAX6) (AID 2282956). As to conditions: HepG2 CIS-FACTORIAL PAX6 reporter transcription, RNA readout; actives raise or lower the signal. An outline of the steps:
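After twenty-four hours of chemical exposure, transfected HepG2 cells are harvested for RNA. Cis-promoter reporter transcripts are amplified, fluorescently labelled and sized by capillary electrophoresis, with gain and loss of signal scored against DMSO.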

Assay [11] is described as follows: ATG_PXRE_CIS: Attagene CIS-FACTORIAL HepG2 Assay for human Pregnane X Receptor Element (PXRE) (AID 2282957). As to conditions: HepG2 Attagene CIS-FACTORIAL PXRE reporter, mRNA; actives raise or lower the signal. An outline of the steps:
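Cis-element reporter mRNA in human hepatoma HepG2 cells is measured 24 h post-dosing by RT-PCR, primer-extension labeling and capillary electrophoresis; gain or loss of signal is fitted relative to DMSO.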

Assay [12] in a line: ATG_PPRE_CIS: Attagene CIS-FACTORIAL HepG2 Assay for human Peroxisome Proliferator-activated Response Element (PPRE) (AID 2282958). Particulars: HepG2 PPRE cis-element reporter, Attagene transcription factor profiling; actives raise or lower the signal. A digest of the protocol: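 Cells are first transfected transiently with the multiplexed reporter library, then dosed for 24 h. Total RNA is reverse-transcribed, amplified, fluorescently end-labeled and HpaI-cut before capillary electrophoresis; activity is fitted bidirectionally against DMSO controls.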

Assay [13] can be described thus: ATG_RORE_CIS: Attagene CIS-FACTORIAL HepG2 Assay for human RAR-related Orphan Receptor Element (RORE) (AID 2282959). Particulars: HepG2 Attagene cis-factorial RORE reporter, mRNA; actives raise or lower the signal. An outline of the steps:
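Cells were HepG2 carrying transfected cis-regulated reporter constructs, dosed for 24 hours. Total RNA was reverse-transcribed and reporter cDNA amplified, fluorescently labeled and sized by capillary electrophoresis. Activity was fitted bidirectionally relative to DMSO.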

A short description of assay [14]: ATG_Sox_CIS: Attagene CIS-FACTORIAL HepG2 Assay for human SRY-box transcription factor (SOX) (AID 2282960). As to conditions: HepG2 Attagene cis-factorial SOX reporter, mRNA; actives raise or lower the signal. A digest of the protocol:
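Transient MRTU transfection of HepG2; 24 h compound incubation; TriZol RNA, oligo(dT) RT, PCR, 6-FAM primer extension, HpaI cut, CE. Bidirectional fit, DMSO = baseline.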

The target of assay [15] is Transcription factor Sp1 (Homo sapiens) (UniProt P08047). Put plainly: ATG_Sp1_CIS: Attagene CIS-FACTORIAL HepG2 Assay for human Specificity Protein 1 (Sp1) (AID 2282961). As to conditions: HepG2 Sp1 cis-reporter transcription, actives raise or lower the signal. A digest of the protocol: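 Endogenous Sp1 activity was gauged in human liver HepG2 cells bearing transfected reporter units under a cis-regulating promoter. After 24 h dosing, reporter mRNA was quantified by RT-PCR with capillary electrophoresis, and activity fitted bidirectionally versus DMSO.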
Transcription factor Sp1 (Homo sapiens), sequence (P08047 whole entry, looked up): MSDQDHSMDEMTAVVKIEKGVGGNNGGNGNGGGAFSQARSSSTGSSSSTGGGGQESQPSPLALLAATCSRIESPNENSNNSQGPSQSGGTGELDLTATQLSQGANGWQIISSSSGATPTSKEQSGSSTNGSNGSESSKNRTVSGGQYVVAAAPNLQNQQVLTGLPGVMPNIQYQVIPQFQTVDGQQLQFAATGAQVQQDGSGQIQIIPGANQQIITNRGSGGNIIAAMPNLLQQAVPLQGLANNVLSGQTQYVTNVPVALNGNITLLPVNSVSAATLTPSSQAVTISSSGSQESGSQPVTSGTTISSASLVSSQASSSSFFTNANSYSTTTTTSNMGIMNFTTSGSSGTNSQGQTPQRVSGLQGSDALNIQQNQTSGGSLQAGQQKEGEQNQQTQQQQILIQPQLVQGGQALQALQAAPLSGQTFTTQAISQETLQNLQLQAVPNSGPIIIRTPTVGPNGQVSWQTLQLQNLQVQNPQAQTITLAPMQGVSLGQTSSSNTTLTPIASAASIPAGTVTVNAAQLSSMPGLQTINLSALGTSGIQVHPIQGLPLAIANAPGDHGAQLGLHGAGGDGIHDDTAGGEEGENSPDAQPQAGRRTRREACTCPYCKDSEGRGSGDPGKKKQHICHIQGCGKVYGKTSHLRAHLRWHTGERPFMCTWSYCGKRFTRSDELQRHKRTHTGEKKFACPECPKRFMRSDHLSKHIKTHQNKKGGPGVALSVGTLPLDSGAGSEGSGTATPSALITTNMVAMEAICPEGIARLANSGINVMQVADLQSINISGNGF

Assay [16] is described as follows: ATG_SREBP_CIS: Attagene CIS-FACTORIAL HepG2 Assay for human Sterol Regulatory Element Binding (SREBP) (AID 2282962). As to conditions: HepG2 Attagene cis-factorial SREBP reporter, mRNA; actives raise or lower the signal. An outline of the steps:
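Twenty-four hours after chemical dosing of transfected HepG2 cultures, reporter RNA was converted to cDNA, amplified, end-labelled with 6-FAM and resolved by capillary electrophoresis. Responses were fitted relative to DMSO.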

Assay [17] deals with Signal transducer and activator of transcription 3 (Homo sapiens) (UniProt P40763). Kind of assay: ATG_STAT3_CIS: Attagene CIS-FACTORIAL HepG2 Assay for human Signal Transducer and Activator of Transcription 3 (STAT3) (AID 2282963). Particulars: HepG2, Attagene cis-factorial STAT3 reporter transcription; actives raise or lower the signal. An outline of the steps: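 After a 24 h compound incubation, total RNA from MRTU-transfected HepG2 cells was converted to cDNA and reporter sequences PCR-amplified, labelled and profiled by capillary electrophoresis. Gain and loss of signal were referenced to DMSO.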
Signal transducer and activator of transcription 3 (Homo sapiens), sequence (P40763 whole entry, looked up): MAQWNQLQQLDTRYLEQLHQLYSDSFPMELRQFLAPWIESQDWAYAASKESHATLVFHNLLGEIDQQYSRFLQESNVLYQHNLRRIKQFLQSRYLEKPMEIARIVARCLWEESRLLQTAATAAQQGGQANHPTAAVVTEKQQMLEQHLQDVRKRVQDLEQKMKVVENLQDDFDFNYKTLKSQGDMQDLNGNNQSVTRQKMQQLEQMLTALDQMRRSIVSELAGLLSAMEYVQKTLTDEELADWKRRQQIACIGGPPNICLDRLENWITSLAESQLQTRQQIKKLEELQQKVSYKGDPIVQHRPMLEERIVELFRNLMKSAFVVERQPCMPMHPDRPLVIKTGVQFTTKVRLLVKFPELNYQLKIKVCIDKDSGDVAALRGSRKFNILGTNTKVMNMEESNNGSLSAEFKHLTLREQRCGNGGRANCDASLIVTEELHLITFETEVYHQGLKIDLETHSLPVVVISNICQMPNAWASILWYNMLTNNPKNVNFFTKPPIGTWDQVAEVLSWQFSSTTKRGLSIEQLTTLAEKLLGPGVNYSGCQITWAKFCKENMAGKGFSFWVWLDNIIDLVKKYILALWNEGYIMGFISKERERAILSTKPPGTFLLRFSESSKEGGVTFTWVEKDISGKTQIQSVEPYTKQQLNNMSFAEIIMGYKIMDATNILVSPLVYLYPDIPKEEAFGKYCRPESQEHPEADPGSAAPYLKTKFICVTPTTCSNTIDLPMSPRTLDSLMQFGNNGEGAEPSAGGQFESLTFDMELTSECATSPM

Assay [18] is described as follows: ATG_TA_CIS: Attagene CIS-FACTORIAL HepG2 Assay for human TA Basal Promoter (AID 2282964). As to conditions: HepG2 Attagene CIS-factorial TA basal promoter reporter; actives raise or lower the signal. A digest of the protocol: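 Background internal-marker endpoint from a 52-component HepG2 cis-reporter panel. Cells treated 24 h; reporter transcripts quantified via RT-PCR and CE fluorescence against DMSO baseline.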

Assay [19] is described as follows: ATG_TCF_b_cat_CIS: Attagene CIS-FACTORIAL HepG2 Assay for human T-Cell-Factor with beta-catenin (TCF/b-cat) (AID 2282965). Particulars: HepG2 TCF/beta-catenin cis-reporter transcription, actives raise or lower the signal. A digest of the protocol:
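Endogenous transcription factor activity is captured through cis-promoter reporter constructs transiently introduced into human HepG2 liver cells. Induced reporter mRNA is measured after 24 h and fitted bidirectionally relative to DMSO.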

Assay [20] can be described thus: ATG_PBREM_CIS: Attagene CIS-FACTORIAL HepG2 Assay for human Phenobarbital-responsive Enhancer Module (PBREM) (AID 2282955). Particulars: HepG2 PBREM cis-reporter, Attagene multiplexed transcription; actives raise or lower the signal. A digest of the protocol:
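Fluorescence of labelled reporter cDNA fragments, resolved by capillary electrophoresis, gives mRNA induction in transfected HepG2 cells treated for 24 h; DMSO serves as negative control and baseline.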

The source made the active and inactive calls. The calls were made as follows: active = hit-call score of the fitted dose curve at least 0.9, where 1 is the maximum; inactive = score below 0.9.

Hypoxia-inducible factor 1-alpha (Homo sapiens), sequence (Q16665 whole entry, looked up): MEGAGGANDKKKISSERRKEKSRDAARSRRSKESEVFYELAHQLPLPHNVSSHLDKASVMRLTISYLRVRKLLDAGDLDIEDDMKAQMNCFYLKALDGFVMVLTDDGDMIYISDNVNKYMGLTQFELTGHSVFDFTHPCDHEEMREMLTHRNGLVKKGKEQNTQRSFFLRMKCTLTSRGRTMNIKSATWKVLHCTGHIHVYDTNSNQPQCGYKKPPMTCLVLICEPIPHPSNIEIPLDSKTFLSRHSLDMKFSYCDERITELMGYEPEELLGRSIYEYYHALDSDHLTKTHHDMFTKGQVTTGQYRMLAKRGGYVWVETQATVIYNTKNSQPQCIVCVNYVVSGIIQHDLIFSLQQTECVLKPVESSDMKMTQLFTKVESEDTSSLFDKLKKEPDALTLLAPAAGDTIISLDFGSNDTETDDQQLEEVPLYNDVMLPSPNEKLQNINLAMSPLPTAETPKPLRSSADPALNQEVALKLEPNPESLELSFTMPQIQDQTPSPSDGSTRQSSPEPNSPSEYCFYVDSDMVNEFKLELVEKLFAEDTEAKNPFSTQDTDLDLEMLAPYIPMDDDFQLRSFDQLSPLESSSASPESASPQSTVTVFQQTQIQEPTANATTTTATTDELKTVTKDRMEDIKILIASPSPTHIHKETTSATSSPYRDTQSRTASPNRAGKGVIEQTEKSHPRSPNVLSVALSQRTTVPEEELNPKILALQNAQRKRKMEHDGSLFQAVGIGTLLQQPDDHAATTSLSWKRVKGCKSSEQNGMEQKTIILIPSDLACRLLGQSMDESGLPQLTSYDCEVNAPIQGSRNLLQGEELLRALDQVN
Paired box protein Pax-6 (Homo sapiens), sequence (P26367 whole entry, looked up): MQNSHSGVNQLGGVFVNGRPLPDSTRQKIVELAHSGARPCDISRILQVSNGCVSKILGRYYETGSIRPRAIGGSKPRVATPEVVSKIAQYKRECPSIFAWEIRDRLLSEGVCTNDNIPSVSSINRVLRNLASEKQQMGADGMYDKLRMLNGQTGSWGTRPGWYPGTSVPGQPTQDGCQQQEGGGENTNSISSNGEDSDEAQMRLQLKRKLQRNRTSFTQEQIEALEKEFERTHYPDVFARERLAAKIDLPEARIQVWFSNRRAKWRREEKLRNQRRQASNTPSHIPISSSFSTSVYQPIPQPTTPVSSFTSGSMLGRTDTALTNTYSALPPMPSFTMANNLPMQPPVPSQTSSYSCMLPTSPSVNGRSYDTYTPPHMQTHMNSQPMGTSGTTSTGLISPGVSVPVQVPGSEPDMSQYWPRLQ
Heat shock factor protein 1 (Homo sapiens), sequence (Q00613 whole entry, looked up): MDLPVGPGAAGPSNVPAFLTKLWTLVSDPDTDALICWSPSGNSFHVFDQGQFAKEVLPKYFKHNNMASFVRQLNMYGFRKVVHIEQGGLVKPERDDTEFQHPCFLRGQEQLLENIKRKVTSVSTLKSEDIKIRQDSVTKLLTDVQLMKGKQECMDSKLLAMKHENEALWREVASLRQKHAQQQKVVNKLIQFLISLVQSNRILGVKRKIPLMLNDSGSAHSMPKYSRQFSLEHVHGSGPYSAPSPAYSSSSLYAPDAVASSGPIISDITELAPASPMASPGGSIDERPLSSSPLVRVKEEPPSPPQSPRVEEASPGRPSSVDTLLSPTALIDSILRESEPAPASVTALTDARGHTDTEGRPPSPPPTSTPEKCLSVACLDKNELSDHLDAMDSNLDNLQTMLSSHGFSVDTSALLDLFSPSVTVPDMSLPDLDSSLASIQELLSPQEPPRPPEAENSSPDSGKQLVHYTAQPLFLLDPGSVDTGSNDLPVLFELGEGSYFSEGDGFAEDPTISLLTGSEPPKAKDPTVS
Bile acid receptor (Homo sapiens), sequence (Q96RI1 whole entry, looked up, the tested form may be a part): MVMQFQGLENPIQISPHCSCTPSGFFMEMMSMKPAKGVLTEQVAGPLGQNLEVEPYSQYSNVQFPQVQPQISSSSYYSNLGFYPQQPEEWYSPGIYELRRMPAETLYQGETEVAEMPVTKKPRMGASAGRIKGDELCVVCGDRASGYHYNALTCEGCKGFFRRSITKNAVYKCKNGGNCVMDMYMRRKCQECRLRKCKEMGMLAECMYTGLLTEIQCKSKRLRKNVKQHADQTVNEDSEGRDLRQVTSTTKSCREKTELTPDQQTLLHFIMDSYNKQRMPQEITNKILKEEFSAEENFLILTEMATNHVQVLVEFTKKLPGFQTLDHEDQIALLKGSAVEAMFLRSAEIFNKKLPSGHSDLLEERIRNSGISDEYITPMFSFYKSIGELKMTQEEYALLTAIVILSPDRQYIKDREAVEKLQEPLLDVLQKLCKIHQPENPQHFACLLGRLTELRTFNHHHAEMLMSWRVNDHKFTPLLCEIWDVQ

For `CC(=O)OCC=Cc1ccccc1`, the compound was called inactive in assay [1], in assay [2], in assay [3], in assay [4], in assay [5] and in assay [6]. Besides, the compound was classed as inactive in [7], in assay [8], in [9], in assay [10], in assay [12] and in [13]. The compound was called inactive in [14], in assay [15], in assay [16], in assay [17], in [18] and in assay [19]. The AC50 in assay [11] is 32.1 µM (active).
Take `CC(C)c1ccc(C(C)C)cc1`: the outcome in [1], in assay [2], in assay [3], in assay [4], in assay [5] and in assay [7] was inactive. For the same compound, the result in assay [8], in assay [9], in assay [20], in [10], in assay [11] and in [13] was inactive. Further, the call in assay [14], in [15] and in assay [18] was inactive. Further, the AC50 in [6] was 100 µM (active); in assay [16] it was 152 µM (active).
Regarding `O=c1[nH]nnc2ccccc12`, the result in assay [1], in assay [3], in assay [4], in assay [5], in assay [7] and in assay [8] was inactive. Also, the compound was called inactive in assay [9], in assay [20], in assay [10], in assay [11], in [12] and in [13]. Moreover, the result in assay [14], in assay [15], in assay [16], in [17], in [18] and in assay [19] was inactive.
For the compound `O=P(c1ccccc1)(c1ccccc1)c1ccccc1`, the compound was classed as inactive in assay [1], in [4], in assay [5], in assay [6], in assay [7] and in assay [8]. In addition, the compound was called inactive in assay [9], in [20], in assay [12], in assay [13], in assay [14] and in assay [15]. Besides, the outcome in [16], in assay [17], in assay [18] and in assay [19] was inactive. Moreover, the concentration at half-maximal activity (AC50) in assay [11] was 5.59 µM (active).

As a reminder, the AC50 is the midpoint of the concentration-response curve, whichever way the signal moves.

These data come from PubChem BioAssay (EPA / NIEHS).
